# Shown are actives, neighbours in structure and some others; about 12% of the full set was active somewhere.
# USP17 block: inhibitors of human USP17 deubiquitinase | hit rate 6.5% among 47,000 | Ubiquitin carboxyl-terminal hydrolase 17-like protein 5 (Homo sapiens), A8MUK1 | inhibition, % at 50 µM | purified USP17, Ub-rhodamine cleavage fluorescence, 3 h
# USP30 inh: inhibitors of human USP30 deubiquitinase; Ubiquitin carboxyl-terminal hydrolase 30 (Homo sapiens), Q70CQ3; purified USP30, Ub-rhodamine cleavage fluorescence; inhibition, % at 25 µM; hit rate 5.3% among 47,000
# USP28 inh: inhibitors of human USP28 deubiquitinase | purified USP28, Ub-rhodamine cleavage fluorescence, 30 min | inhibition, % at 25 µM | hit rate 3% among 47,000 | AID 1645857, 2021
# OTUD3 inh: inhibitors of human OTUD3 deubiquitinase; OTU domain-containing protein 3 (Homo sapiens), Q5T2D3; purified OTUD3, Ub-rhodamine fluorescence, 2 h; inhibition, % at 25 µM; hit rate 0.7% among 47,000
# * = called active by the depositor; . = no result shown. No stated cut-off is given here; in the data, active means inhibition above about 30%; inactive means the rest.
SMILES,USP17 block,USP30 inh,USP28 inh,OTUD3 inh
Cc1cccc(-n2ccc(=O)c(-c3nc(-c4ccc(Cl)c(F)c4)no3)n2)c1,22.9,39.1*,15.5,3.2
COc1ccc(CCn2c(C)c(C)c3c2ncn2nc(-c4cccnc4)nc32)cc1OC,13.7,1.8,13.7,9.2
O=C(CSc1nc2ccsc2c(=O)n1Cc1ccccc1)Nc1ccccc1C(F)(F)F,55.1*,.,.,1.7
Cc1cccc(C(=O)NC(Cc2ccccc2)c2nc3ccccc3[nH]2)c1 (stereo unspecified),21.8,13.1,-1.4,-0.2
COc1ccc(CCC(=O)Nc2nnc(C3CC(=O)N(c4ccccc4)C3)s2)cc1 (stereo unspecified),-3.3,9.5,26.3,0.8
COc1ccc(-c2cc3nc(C)cc(Nc4ccc(F)cc4)n3n2)cc1OC,-2.0,84.8*,14.4,6.1
CCc1cc(C2CCCN2S(=O)(=O)c2ccc3c(c2)OCCN3C(C)=O)on1 (stereo unspecified),7.7,-44.6,38.6*,7.9
CC1(C)CS(=O)(=O)N(c2cccc(C(=O)NCc3ccccc3)c2)C1=O,2.3,3.2,1.7,7.1
Cc1ccc(NC(=O)c2ccn(COc3ccc(Cl)c(C)c3)n2)nc1,33.9*,22.3,-6.3,-0.5
O=C(COc1cccc(-n2cnnn2)c1)Nc1ccc2c(c1)OCCO2,5.0,14.4,50.4*,2.8
CCCc1nc2sc3c(NCCc4ccc(OC)c(OC)c4)ncnc3c2c2c1CCC2,-23.1,-46.4,67.1*,-28.0
COc1ccc(/C=C/C(=O)Nc2ccccc2C#N)cc1,68.2*,.,.,0.1
O=C(NC1CCCC1)c1cc(-c2cccnc2)n(-c2ccccc2)n1,23.7,32.5*,20.2,13.2
Cc1ccc(Oc2ccccc2NC(=O)CSc2nc(N)nc(N)n2)cc1,42.9*,-108.0,-7.1,-14.5
Cn1nccc1C(=O)N1CCCCC1c1ncc(Cc2ccc(Cl)cc2)o1 (stereo unspecified),-1.7,4.0,12.2,35.2*
CC1(C)Cc2c(sc3nc(SCC(=O)Nc4ccccc4)nc(N)c23)CO1,16.2,-179.8,31.0*,-35.2
COc1ccc(CCNC(=O)[C@H](C)NC(=O)c2cc3c([nH]c4ccccc43)c(C)n2)cc1,33.9*,-158.7,8.8,-30.0
CCCNC(=O)[C@H](Cc1ccccc1)NC(=O)N1CCn2c1nc1ccccc12,40.3*,39.3*,4.9,8.8
COC(=O)c1ccc(Nc2c(C#N)cnc3ccc(Cl)cc23)cc1,17.3,33.1*,10.5,6.6
CCC(NC(=O)Nc1cccc(C)n1)(C(F)(F)F)C(F)(F)F,1.7,8.7,0.5,-5.8
CNC(=O)C1CN(C(=O)c2ccc(OC)cc2)CC12CCCC2 (stereo unspecified),-0.8,-0.1,-2.2,54.7*
COc1ccc(C(=O)Nc2ccc3c(c2)CN(C(=O)c2ccco2)CC3)c(OC)c1OC,-3.5,-13.6,14.0,-12.6
CC(C)(C)OC(=O)N1CCn2c(nnc2C2CCNCC2)C1,-4.4,4.1,-13.9,-9.0
COc1ccc(C2CC(=O)Nc3ccc4ccccc4c32)c(OC)c1OC (stereo unspecified),37.4*,68.2*,7.0,11.4
CN(C)c1cnc(-n2cc(NC(=O)c3ccc(F)cc3)cn2)nc1,4.4,-129.1,-23.3,-18.7
SMILES,USP17 block,USP30 inh,USP28 inh,OTUD3 inh
CO\C=C(C(=O)OC)/C(C)=C\C=C\c1ccc(OCC=C(C)C)c(O)c1,40.3*,27.2,22.2,7.3
Cc1ccc2nc(SCc3cn4c(C)cccc4n3)[nH]c2c1,-7.8,14.8,13.6,1.7
CCOc1ccc(NC(=O)COc2ccc(F)cc2)c2cccnc12,4.8,-7.6,-3.1,-4.9
CCOc1ccc(-c2cnc(NCc3ccccc3Cl)n2C)cc1,-22.7,-12.6,12.0,0.0
Cc1ccc(Nc2nc(N3CCN(c4ccc(F)cc4)CC3)nc3c2cnn3C)cc1,12.8,31.4*,9.8,13.9
O=C(NCCC1=CCCCC1)c1cc2c(s1)CS(=O)(=O)C2,22.0,.,.,3.0
CCC[C@H]1O[C@@H]2CC(=O)O[C@@H]2C2=C1C(=O)c1c(O)cccc1C2=O,84.0*,-19.5,54.1*,51.5*
Cc1cc(NC(=O)CN2C(=O)C(=O)c3ccccc32)ccc1-n1ncnn1,5.7,-11.7,-13.6,-3.4
